Drawing on publication PMC11062922 (Nature Chemical Biology, 2023), this text covers potency estimated from few doses for 16 compounds.

Each structure is given as a SMILES string.

For one assay, the system named is MAP2K1. On the set-up: species or system human, MV4-11 + K-562 + COLO205 + SK-N-BE2 + OVCAR-8. To be noted: read-out: apparent Kd; compound concentrations:100 nM and 1000 nM (sheet 'Samples'); n = 1.
Regarding `O=C1NC(=O)C(c2ccc(Cl)cc2)=C1Nc1cccc(Cl)c1` [SB-317651], the potency estimated from few doses was 1860 nM.
On the same count and under the same terms, with `Cc1c(Cn2c(C)nn3c(=O)cc(N4CCOC(C)C4)nc23)cccc1C(F)(F)F` (stereo not shown) [GSK2344444A] the figure was 2250 nM; with `CCOc1cc(N2CCC(O)CC2)ccc1Nc1ncc2c(n1)N(C)c1ccccc1C(=O)N2C` [XMD8-92], 1780 nM.

The test system of a further assay is MAPK10. On the set-up: species or system human, MV4-11 + K-562 + COLO205 + SK-N-BE2 + OVCAR-8. To be noted: read-out: apparent Kd; compound concentrations:100 nM and 1000 nM (sheet 'Samples'); n = 1.
For the compound `CC(C)Nc1ncc2cc(Oc3ccc(F)cc3F)c(=O)n(C)c2n1.Cl` [RO3309180-001], the potency estimated from few doses was 68.5 nM.
On the same count and under the same terms, next, `N#CCn1c(=O)c(Oc2ccc(F)cc2F)cc2cnc(NC3CCOCC3)nc21` [RO5040027-000]: 45.1 nM; `CS(=O)(=O)CCCn1c(=O)c(Oc2ccc(F)cc2F)cc2cnc(NC3CCOCC3)nc21` [RO5033700-000]: 93.9 nM; `Cl.Cn1c(=O)c(Oc2ccccc2F)cc2cnc(NC3CCOCC3)nc21` [RO3304805-001]: 1050 nM.
The same measure, in the same setting: with `O=c1[nH]c2nc(NC3CCOCC3)ncc2cc1Oc1ccc(F)cc1F` [RO3310867-000] the figure was 150 nM.

The subject of a further assay is MAPK11. Also on record: species or system human, MV4-11 + K-562 + COLO205 + SK-N-BE2 + OVCAR-8. To be noted: read-out: apparent Kd; compound concentrations: 100 nM and 1000 nM (sheet 'Samples'), CATDS: 1; n = 1.
Take `CN1CCN(CCc2cccc(C(=O)c3cnn(-c4ccc(F)cc4)c3N)c2)CC1.Cl` [RO1160347-001]: the potency estimated from few doses is 1330 nM.
The same measure, in the same setting: next, `Nc1c(C(=O)c2cccc(OC[C@H](O)CO)c2)cnn1-c1ccc(F)cc1` [RO3201196-000]: 697 nM; `Nc1c(C(=O)c2cccc(C#CCO)c2)cnn1-c1ccc(F)cc1` [RO1153836-000]: 591 nM; `Nc1c(C(=O)c2cccc(OCCN3CCOCC3)c2)cnn1-c1ccc(F)cc1` [RO5301104-000]: 701 nM.

Still in this assay, the particulars now being: read-out: apparent Kd; compound concentrations:100 nM and 1000 nM (sheet 'Samples'); n = 1.
Turning to `O=C(Nc1n[nH]c2nc(-c3ccccc3)c(Cl)cc12)C1CC1` [SB-734909], the potency estimated from few doses was 1940 nM.
Still for that read-out and setting: with `CC(C)Nc1ncc2cc(Oc3ccc(F)cc3F)c(=O)n(C)c2n1.Cl` [RO3309180-001] the figure was 439 nM; with `COCCNC(=O)c1ccc(-c2cc(C(=O)NC3CC3)cc(F)c2C)cc1` [GW868318X], 108 nM; with `Cc1ccc(NC(=O)c2ccnc(N3CCCCC3)c2)cc1-c1ccc(C(=O)NCC2CC2)cc1` [GW775610X], 309 nM.
The same measure, in the same setting: with `N#CCn1c(=O)c(Oc2ccc(F)cc2F)cc2cnc(NC3CCOCC3)nc21` [RO5040027-000] the figure was 146 nM; with `CS(=O)(=O)CCCn1c(=O)c(Oc2ccc(F)cc2F)cc2cnc(NC3CCOCC3)nc21` [RO5033700-000], 630 nM; with `Cl.Cn1c(=O)c(Oc2ccc(F)cc2F)cc2cnc(N[C@H]3CC[C@H](O)CC3)nc21` [RO3305413-001], 806 nM.
Same read-out and setting: next, `O=c1[nH]c2nc(NC3CCOCC3)ncc2cc1Oc1ccc(F)cc1F` [RO3310867-000]: 655 nM.

The subject of a further assay is MAPK14. Also on record: species or system human, MV4-11 + K-562 + COLO205 + SK-N-BE2 + OVCAR-8. To be noted: read-out: apparent Kd; compound concentrations:100 nM and 1000 nM (sheet 'Samples'); n = 1.
As for `CC(C)Nc1ncc2cc(Oc3ccc(F)cc3F)c(=O)n(C)c2n1.Cl` [RO3309180-001], the potency estimated from few doses is 9.9 nM.
On the same count and under the same terms, next, `Cc1ccc(NC(=O)c2ccnc(N3CCCCC3)c2)cc1-c1ccc(C(=O)NCC2CC2)cc1` [GW775610X]: 199 nM; `N#CCn1c(=O)c(Oc2ccc(F)cc2F)cc2cnc(NC3CCOCC3)nc21` [RO5040027-000]: 3.79 nM; `CS(=O)(=O)CCCn1c(=O)c(Oc2ccc(F)cc2F)cc2cnc(NC3CCOCC3)nc21` [RO5033700-000]: 7.7 nM.
Turning to `Cl.Cn1c(=O)c(Oc2ccc(F)cc2F)cc2cnc(N[C@H]3CC[C@H](O)CC3)nc21` [RO3305413-001], the potency estimated from few doses is 5.68 nM.
For the compound `Cl.Cn1c(=O)c(Oc2ccccc2F)cc2cnc(NC3CCOCC3)nc21` [RO3304805-001], the potency estimated from few doses was 58.4 nM.

The subject of the next assay is MAPK8. On the set-up: species or system human, MV4-11 + K-562 + COLO205 + SK-N-BE2 + OVCAR-8. To be noted: read-out: apparent Kd; compound concentrations:100 nM and 1000 nM (sheet 'Samples'); n = 1.
For the compound `CC(C)Nc1ncc2cc(Oc3ccc(F)cc3F)c(=O)n(C)c2n1.Cl` [RO3309180-001], the potency estimated from few doses was 1080 nM.
On the same count and under the same terms, with `N#CCn1c(=O)c(Oc2ccc(F)cc2F)cc2cnc(NC3CCOCC3)nc21` [RO5040027-000] the figure was 523 nM; with `CS(=O)(=O)CCCn1c(=O)c(Oc2ccc(F)cc2F)cc2cnc(NC3CCOCC3)nc21` [RO5033700-000], 466 nM; with `Cl.Cn1c(=O)c(Oc2ccc(F)cc2F)cc2cnc(N[C@H]3CC[C@H](O)CC3)nc21` [RO3305413-001], 75.9 nM.
The same measure, in the same setting: with `O=c1[nH]c2nc(NC3CCOCC3)ncc2cc1Oc1ccc(F)cc1F` [RO3310867-000] the figure was 554 nM.

In the next assay the test system is MAPK9. Also on record: species or system human, MV4-11 + K-562 + COLO205 + SK-N-BE2 + OVCAR-8. To be noted: read-out: apparent Kd; compound concentrations:100 nM and 1000 nM (sheet 'Samples'); n = 1.
On to `CC(C)Nc1ncc2cc(Oc3ccc(F)cc3F)c(=O)n(C)c2n1.Cl` [RO3309180-001], for which the potency estimated from few doses was 369 nM.
On the same count and under the same terms, with `N#CCn1c(=O)c(Oc2ccc(F)cc2F)cc2cnc(NC3CCOCC3)nc21` [RO5040027-000] the figure was 146 nM; with `CS(=O)(=O)CCCn1c(=O)c(Oc2ccc(F)cc2F)cc2cnc(NC3CCOCC3)nc21` [RO5033700-000], 110 nM.
On the same count and under the same terms, with `Cl.Cn1c(=O)c(Oc2ccc(F)cc2F)cc2cnc(N[C@H]3CC[C@H](O)CC3)nc21` [RO3305413-001] the figure was 26.4 nM.
On the same count and under the same terms, with `Cl.Cn1c(=O)c(Oc2ccccc2F)cc2cnc(NC3CCOCC3)nc21` [RO3304805-001] the figure was 484 nM; with `O=c1[nH]c2nc(NC3CCOCC3)ncc2cc1Oc1ccc(F)cc1F` [RO3310867-000], 98.4 nM.
